# Measurements published in PubChem BioAssay (NCATS).
# A number with no mark means an inactive call. Records with an inconclusive call do not appear. Entries that show only a call come without a potency. Calls of active or inactive are those of the source. Unless noted, the call rests on the fitted dose curve; in most records, active means well fitted curve in the direction sought with a large enough effect; inconclusive means small, poorly fitted or top-dose-only effect, or another doubt; inactive means no such curve, though single readings can be large; an effect the other way counts as inactive or inconclusive.
# What was measured:
# [1] = molecular target: Calcium and integrin-binding protein 1 (Homo sapiens) (UniProt Q99828); experiment: Confirmatory qHTS for Identification of Calcium Integrin Binding Protein 1 (CIB1) Competitor (AID 1508617); further: nearly all actives have a fitted effect of over 65% in size; further: potency means the concentration at half of the fitted maximal effect
# In short: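 Binding competition between test compounds and fluorescent alphaIIb peptide for 1 uM CIB1-GST is monitored by FP at 480/540 nm. Final compound range is up to 114 uM; unlabeled peptide serves as reference competitor.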
# [2] = Validation of Assay for Modulators of Lamin A Splicing (AID 1459; active means well fitted curve in the direction sought with a large enough effect in the signal ratio; the % refers to the signal ratio;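 further: cells exposed to compound for two days before reading; ratio rise marks activators and ratio drop marks inhibitors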)
# In short: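 S3 HeLa cells stably expressing a lamin A-EGFP splicing minigene and DsRed2 were seeded at 600 cells/well in Opti-MEM with 2% FBS, pin-dosed, and incubated 48 hrs at 37 °C, 5% CO2. Laser-scanning cytometry (488 nm) gave GFP/RFP total intensity ratio.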
# [3] = molecular target: DNA repair nuclease/redox regulator APEX1 (Homo sapiens) (UniProt P27695); experiment: qHTS Validation Assay for Inhibitors of the Human Apurinic/apyrimidinic Endonuclease 1 (APE1) (AID 1705;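 further: TAMRA fluorescence gain over two minutes as APE1 cuts a quenched THF abasic duplex; series mostly up to about 57 µM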)
# In short: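 Human APE1 was preincubated with compound for 15 min at room temperature, then 50 nM (final) THF-abasic double-stranded DNA substrate bearing 5'-TAMRA and 3'-BHQ-2 was added. Incision-driven fluorescence rise (ex 525/em 598 nm) was read kinetically.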
# [4] = Counterscreen for APE1 Inhibitors: Fluorescent Dye Displacement Validation Assay (AID 1707)
# In short: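 ThO 250 nM + dsDNA 50 nM (THF abasic site, 5'-TAMRA), Tris-HCl pH7.5/50mM NaCl/2 mM MgCl2/0.01% Tween-20; compounds pin-transferred; ex 480/em 540 nm endpoint. Neutral = no compound; no-DNA ThO wells = negative control.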
# [5] = molecular target: ATP-dependent DNA helicase Q1 (Homo sapiens) (UniProt P46063); experiment: qHTS Validation Assay for Inhibitors of RecQ-Like Dna Helicase 1 (RECQ1) (AID 2353)
# In short: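 50 nM RECQ1T1 preincubated 15 min with compound in Tris pH 8.0 buffer with MgCl2, DTT, Tween-20 and 2.5 ug/ml poly(dI-dC); started with 200 nM TAMRA/BHQ-2 forked duplex and 2 mM ATP. Unwinding read as fluorescence (525/598 nm), two reads 2 h apart.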
# [6] = Quantitative high throughput screen for delayed death inhibitors of the malarial parasite plastid, 96 hour incubation (AID 488745); further: nearly all actives have a fitted effect of over 70% in size; further: potency means the concentration at half of the fitted maximal effect
# In short: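 Infected erythrocytes were added to compound in Albumax-supplemented RPMI 1640 at 0.1% parasitemia and 2% hematocrit (final), incubated 96 h at 37 C under 5% CO2, then luciferase reagent was added and luminescence measured.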
# [7] = Quantitative high throughput screen for delayed death inhibitors of the malarial parasite plastid, 48 hour incubation (AID 488752); further: potency means the concentration at half of the fitted maximal effect; nearly all actives have a fitted effect of over 65% in size
# In short: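 Readout is firefly luciferase luminescence from a reporter integrated into the parasite genome, with lower signal taken as inhibited growth. Infected red cells (0.1% parasitemia, 2% hematocrit final) are cultured with compound for one 48 h cycle at 37 C.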
# [8] = molecular target: Transient receptor potential cation channel subfamily V member 1 (Homo sapiens) (UniProt Q8NER1); experiment: HTS Assay for Compounds that Act as Enhancers of the Vanilloid Receptor 1 (AID 488979)
# In short: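 TRPV1 cells loaded with Fluo-8 calcium dye; compound added and Ca2+ signal (ex 480/em 520 nm) followed 3 min, then capsaicin at EC20 added and read 2 more min to detect enhancement.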
# [9] = molecular target: Thyrotropin receptor (Homo sapiens) (UniProt P16473); experiment: qHTS Assay for Antagonists of the Thyroid Stimulating Hormone Receptor (AID 488980); further: series mostly up to about 58 µM
# In short: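 HEK293 cells transfected with human TSHR, suspended in HEPES-buffered HBSS with 70 uM RO 20-1724, were treated with compounds plus TSH at EC80 (4 nM final). cAMP was measured by competitive HTRF (cryptate anti-cAMP antibody, cAMP-d2 acceptor).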
# [10] = molecular target: Thyrotropin-releasing hormone receptor (Homo sapiens) (UniProt P34981); experiment: qHTS for Small Molecule Agonists and Allosteric Enhancers of Human TRH Receptor: Validation Screen for Agonists (AID 493127;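 active means calcium activation more than 3 SD above the typical response in the agonist read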;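 further: intracellular calcium rise by fluo-8 fluorescence before TRH EC20 addition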); conditions: TRH receptor agonist cell assay; at 2 µM; active compounds read high
# In short: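 Cells 2000/well, 10% FCS, 18 h 33.5C/5% CO2 → fluo-8 Ca dye, RT 30 min–1.5 h → FDSS baseline 10 × 1 s → compound added → 230 cycles (1 s/cycle) agonist mode. TRH controls.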
# [11] = molecular target: Galactokinase (Homo sapiens) (UniProt P51570); experiment: qHTS Validation Assay for Inhibitors of Human Galactokinase (GALK) (AID 493189)
# In short: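 GALK (5 nM) with 35 uM ATP and 100 uM galactose in HEPES pH8.0, MgCl2, NaCl, DTT, BSA; 1 h at room temperature. Residual ATP read by Kinase-Glo Plus luminescence after 10 min.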
# [12] = Validation screen for small molecules that induce DNA re-replication in SW480 colon adenocarcinoma cells (AID 504364)
# In short: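 250 cells/well; compound pinned in; 48 hr, 37 C, 5% CO2; Hoechst added, 40 min; nuclear fluorescence imaged, 405 ex / 500-530 em; re-replication scored as increase in high-intensity nuclei.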
# [13] = molecular target: Voltage-gated inwardly rectifying potassium channel KCNH2 (Homo sapiens) (UniProt Q12809); experiment: qHTS Assay for Small Molecule Inhibitors of the Human hERG Channel Activity (AID 588834);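 further: lower thallium flux fluorescence means stronger hERG block; nearly all actives have a fitted effect of over 50% in size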; further: potency means the concentration at half of the fitted maximal effect
# In short: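 U2OS cells transduced with hERG via BacMam (MOI ~100), plated 2000/well, loaded with FluxOR thallium dye, compound ~10 min, then stimulation buffer; fluorescence decrease read kinetically; AC50 from Hill fits.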
# [14] = molecular target: Endonuclease 4 (Escherichia coli (strain K12)) (UniProt P0A6C1); experiment: Counterscreen for APE1 Inhibitors: qHTS Validation Assay for Inhibitors of Endonuclease IV (AID 1708)
# In short: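 E. coli EndoIV at 2 nM final, preincubated 15 min at room temperature with compound, then 50 nM TAMRA/BHQ-2 THF abasic-site duplex added. Buffer: 50 mM Tris-HCl pH 7.5, 50 mM NaCl, 2 mM MgCl2, 1 mM DTT, 0.01% Tween-20. Kinetic fluorescence increase, third minus first read.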
# [15] = qHTS for differential inhibitors of proliferation of Plasmodium falciparum line Dd2 (AID 1882); conditions: Potency: Plasmodium falciparum Dd2 proliferation inhibition; further: series mostly up to about 29 µM; nearly all actives have a fitted effect of over 65% in size
# In short: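 Dd2-infected erythrocytes (0.3% parasitemia, 2.5% hematocrit final) incubated with compound 72 h at 37 C, 5% CO2; lysed with saponin/Triton buffer containing SYBR Green I, incubated overnight in the dark, then read by fluorescence (485/535 nm). Normalized to 0.29 uM artemisinin and DMSO.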
# [16] = Validation screen for small molecules that induce DNA re-replication in MCF 10A normal breast cells (AID 463097); further: nearly all actives have a fitted effect of over 60% in size
# In short: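 Readout: Hoechst nuclear fluorescence intensity, 405 ex / 500-530 em, by scanning plate imager; re-replication scored as increase in nuclei with elevated DNA content. Cells exposed to compound 48 hr, 37 C, 5% CO2 beforehand.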
# Chain of Galactokinase (Homo sapiens) (P51570 whole entry, looked up): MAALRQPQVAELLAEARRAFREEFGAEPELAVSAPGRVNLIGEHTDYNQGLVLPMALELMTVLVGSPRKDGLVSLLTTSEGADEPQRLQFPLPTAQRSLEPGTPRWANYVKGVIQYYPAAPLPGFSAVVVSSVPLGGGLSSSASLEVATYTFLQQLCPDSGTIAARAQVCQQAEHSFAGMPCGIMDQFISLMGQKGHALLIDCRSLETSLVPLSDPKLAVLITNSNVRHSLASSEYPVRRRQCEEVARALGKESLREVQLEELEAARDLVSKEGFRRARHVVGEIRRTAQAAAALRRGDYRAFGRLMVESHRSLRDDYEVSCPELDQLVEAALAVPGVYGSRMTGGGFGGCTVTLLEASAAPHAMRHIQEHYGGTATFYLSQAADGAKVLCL
# Chain of Thyrotropin-releasing hormone receptor (Homo sapiens) (P34981 whole entry, looked up): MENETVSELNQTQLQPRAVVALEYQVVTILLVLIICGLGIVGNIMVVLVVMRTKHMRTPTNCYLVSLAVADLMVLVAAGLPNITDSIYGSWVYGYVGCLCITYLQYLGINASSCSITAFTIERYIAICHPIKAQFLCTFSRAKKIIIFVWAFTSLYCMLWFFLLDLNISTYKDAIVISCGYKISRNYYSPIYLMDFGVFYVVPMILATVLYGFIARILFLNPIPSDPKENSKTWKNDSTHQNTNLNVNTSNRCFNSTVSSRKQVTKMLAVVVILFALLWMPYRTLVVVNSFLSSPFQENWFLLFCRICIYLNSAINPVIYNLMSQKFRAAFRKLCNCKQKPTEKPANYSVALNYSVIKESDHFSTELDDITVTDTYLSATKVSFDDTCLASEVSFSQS
# Chain of Voltage-gated inwardly rectifying potassium channel KCNH2 (Homo sapiens) (Q12809 whole entry, looked up): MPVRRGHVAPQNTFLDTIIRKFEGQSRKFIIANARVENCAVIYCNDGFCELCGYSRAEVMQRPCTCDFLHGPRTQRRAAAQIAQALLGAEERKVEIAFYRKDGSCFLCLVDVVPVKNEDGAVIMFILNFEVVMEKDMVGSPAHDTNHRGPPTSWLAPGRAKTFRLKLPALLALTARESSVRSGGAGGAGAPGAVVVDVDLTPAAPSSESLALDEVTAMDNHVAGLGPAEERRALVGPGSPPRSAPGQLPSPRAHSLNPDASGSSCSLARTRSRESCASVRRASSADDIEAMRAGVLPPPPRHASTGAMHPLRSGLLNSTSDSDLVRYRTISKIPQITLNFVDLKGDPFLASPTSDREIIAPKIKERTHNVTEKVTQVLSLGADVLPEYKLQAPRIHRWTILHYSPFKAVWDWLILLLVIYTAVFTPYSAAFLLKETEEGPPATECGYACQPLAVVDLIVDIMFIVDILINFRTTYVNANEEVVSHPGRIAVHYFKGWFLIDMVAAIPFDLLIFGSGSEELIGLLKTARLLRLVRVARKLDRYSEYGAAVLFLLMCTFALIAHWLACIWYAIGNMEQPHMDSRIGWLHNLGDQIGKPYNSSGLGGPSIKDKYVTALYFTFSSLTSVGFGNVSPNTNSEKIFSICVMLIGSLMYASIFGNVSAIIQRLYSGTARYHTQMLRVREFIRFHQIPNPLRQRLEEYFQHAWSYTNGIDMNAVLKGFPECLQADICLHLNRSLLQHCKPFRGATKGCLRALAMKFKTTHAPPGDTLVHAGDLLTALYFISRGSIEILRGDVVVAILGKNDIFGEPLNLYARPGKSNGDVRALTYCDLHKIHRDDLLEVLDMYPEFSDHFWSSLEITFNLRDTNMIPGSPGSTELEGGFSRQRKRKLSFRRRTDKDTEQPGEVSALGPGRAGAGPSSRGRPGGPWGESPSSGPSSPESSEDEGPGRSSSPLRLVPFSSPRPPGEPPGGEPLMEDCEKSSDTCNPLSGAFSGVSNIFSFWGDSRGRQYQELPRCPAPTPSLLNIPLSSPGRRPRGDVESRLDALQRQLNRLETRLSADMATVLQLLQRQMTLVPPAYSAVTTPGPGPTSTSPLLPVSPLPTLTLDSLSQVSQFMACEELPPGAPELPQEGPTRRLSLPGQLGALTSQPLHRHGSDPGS
# Chain of Thyrotropin receptor (Homo sapiens) (P16473 whole entry, looked up): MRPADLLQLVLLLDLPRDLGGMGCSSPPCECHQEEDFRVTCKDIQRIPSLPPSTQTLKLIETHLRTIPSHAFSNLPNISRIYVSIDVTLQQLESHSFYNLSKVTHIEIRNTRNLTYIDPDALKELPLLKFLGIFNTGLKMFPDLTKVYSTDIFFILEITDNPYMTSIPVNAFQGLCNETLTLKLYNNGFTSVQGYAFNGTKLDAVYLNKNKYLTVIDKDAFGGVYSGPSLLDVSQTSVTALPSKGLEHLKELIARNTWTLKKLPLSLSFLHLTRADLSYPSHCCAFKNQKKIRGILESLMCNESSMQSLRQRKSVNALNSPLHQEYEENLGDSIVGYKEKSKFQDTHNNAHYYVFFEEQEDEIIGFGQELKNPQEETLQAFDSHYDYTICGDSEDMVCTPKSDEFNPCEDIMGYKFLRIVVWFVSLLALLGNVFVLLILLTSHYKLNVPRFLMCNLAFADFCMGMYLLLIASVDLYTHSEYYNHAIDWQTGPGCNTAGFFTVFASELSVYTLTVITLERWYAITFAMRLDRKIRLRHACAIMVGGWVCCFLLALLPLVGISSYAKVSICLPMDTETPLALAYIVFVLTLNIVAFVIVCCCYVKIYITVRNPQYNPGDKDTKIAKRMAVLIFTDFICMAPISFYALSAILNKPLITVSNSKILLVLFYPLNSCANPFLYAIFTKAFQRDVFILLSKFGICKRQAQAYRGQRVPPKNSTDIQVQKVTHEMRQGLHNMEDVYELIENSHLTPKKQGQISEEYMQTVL
# Chain of ATP-dependent DNA helicase Q1 (Homo sapiens) (P46063 whole entry, looked up): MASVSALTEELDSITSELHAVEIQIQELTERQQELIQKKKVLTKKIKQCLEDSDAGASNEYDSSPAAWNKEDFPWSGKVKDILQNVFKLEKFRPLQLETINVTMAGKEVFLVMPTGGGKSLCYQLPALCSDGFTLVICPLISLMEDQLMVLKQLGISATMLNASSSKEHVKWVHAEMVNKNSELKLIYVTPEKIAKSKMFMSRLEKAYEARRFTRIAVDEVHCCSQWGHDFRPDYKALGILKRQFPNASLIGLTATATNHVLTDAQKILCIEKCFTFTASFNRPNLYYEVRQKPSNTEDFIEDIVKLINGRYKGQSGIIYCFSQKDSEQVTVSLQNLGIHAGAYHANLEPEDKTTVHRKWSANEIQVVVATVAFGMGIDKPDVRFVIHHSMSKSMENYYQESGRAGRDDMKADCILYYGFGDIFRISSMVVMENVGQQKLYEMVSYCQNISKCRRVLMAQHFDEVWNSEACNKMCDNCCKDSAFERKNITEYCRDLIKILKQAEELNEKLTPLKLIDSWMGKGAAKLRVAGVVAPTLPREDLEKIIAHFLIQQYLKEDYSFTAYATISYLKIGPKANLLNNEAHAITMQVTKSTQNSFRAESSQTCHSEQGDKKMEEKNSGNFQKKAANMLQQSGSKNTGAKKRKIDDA
# Chain of Calcium and integrin-binding protein 1 (Homo sapiens) (Q99828 whole entry, looked up): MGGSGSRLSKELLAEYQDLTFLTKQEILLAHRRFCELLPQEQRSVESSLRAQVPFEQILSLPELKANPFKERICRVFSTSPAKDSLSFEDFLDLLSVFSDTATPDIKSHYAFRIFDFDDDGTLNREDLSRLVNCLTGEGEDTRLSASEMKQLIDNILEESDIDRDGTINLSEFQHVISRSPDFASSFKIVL
# Chain of Transient receptor potential cation channel subfamily V member 1 (Homo sapiens) (Q8NER1 whole entry, looked up): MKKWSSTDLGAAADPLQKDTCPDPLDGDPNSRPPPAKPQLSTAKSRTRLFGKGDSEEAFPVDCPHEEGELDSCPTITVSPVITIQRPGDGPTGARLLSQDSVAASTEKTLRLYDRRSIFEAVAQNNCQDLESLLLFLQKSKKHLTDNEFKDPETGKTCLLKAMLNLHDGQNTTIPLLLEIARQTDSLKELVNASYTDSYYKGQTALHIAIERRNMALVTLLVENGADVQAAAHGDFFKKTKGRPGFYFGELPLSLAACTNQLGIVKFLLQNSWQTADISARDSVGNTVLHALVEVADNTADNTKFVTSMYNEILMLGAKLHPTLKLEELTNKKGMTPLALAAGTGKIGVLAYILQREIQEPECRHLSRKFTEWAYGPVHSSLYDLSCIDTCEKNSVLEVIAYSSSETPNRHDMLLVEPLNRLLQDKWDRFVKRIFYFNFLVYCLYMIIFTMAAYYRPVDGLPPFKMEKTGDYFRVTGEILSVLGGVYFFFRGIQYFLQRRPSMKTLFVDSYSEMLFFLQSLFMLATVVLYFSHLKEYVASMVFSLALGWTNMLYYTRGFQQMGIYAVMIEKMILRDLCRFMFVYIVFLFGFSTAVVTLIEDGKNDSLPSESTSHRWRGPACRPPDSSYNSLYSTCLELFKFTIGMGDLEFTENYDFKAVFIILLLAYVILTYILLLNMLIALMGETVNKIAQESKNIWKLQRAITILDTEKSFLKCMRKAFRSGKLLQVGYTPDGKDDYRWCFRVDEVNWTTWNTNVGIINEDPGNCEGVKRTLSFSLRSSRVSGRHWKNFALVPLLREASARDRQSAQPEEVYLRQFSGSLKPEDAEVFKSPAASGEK
# Chain of DNA repair nuclease/redox regulator APEX1 (Homo sapiens) (P27695 whole entry, looked up): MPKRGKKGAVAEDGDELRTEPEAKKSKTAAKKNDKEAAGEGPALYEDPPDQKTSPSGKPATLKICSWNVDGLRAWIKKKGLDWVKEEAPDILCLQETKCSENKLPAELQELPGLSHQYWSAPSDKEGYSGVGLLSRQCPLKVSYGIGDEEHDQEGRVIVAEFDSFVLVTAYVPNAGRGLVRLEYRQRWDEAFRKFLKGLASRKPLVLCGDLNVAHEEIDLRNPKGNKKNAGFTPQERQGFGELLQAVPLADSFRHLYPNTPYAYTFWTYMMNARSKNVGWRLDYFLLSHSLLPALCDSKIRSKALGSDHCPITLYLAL
smiles,measurement,setting,value
COC(=O)c1ccc(O)c2ncc(-c3ccc(C(=O)NCCCN(C)C)cc3)cc12,Potency,[1],inactive
CC(OC(=O)c1ccc(S(C)(=O)=O)c([N+](=O)[O-])c1)C(=O)NC1C2CC3CC(C2)CC1C3 (configuration not stated),Potency,[1],inactive
CC(C)(C)OC(=O)CC(=O)NNC(=O)c1nc2ccccc2[nH]1,Potency,[1],inactive
O=C1CCCC2=C1C1(CCOCC1)N=C(Nc1nc3ccccc3o1)N2,Potency,[1],inactive
COC(=O)c1ccc(O)c2ncc(-c3ccc(C(=O)N4CCNCC4)cc3)cc12,Potency,[1],inactive
O=C1CCC2=C1C1(CCCC1)N=C(Nc1nc3ccccc3o1)N2,Potency,[1],inactive
CN(C)c1cnc2c(O)cccc2c1,Potency,[1],inactive
CN1C[C@H](C(=O)N[C@]2(C)O[C@@]3(O)C4CCCN4C(=O)[C@H](Cc4ccccc4)N3C2=O)C[C@@H]2c3cccc4[nH]cc(c34)C[C@H]21 (some centres not stated),outcome,[2],inactive
same,Potency,[3],inactive
same,Potency,[4],inactive
same,Potency,[5],inactive
same,Potency,[6],2.94 µM (active)
same,Potency,[7],2.33 µM (active)
same,outcome,[8],inactive
same,outcome,[9],inactive
same,activation,[10],0.625%
same,outcome,[11],inactive
same,outcome,[12],inactive
same,Potency,[13],11.2 µM (active)
Fc1ccc(NC(=S)Nc2nnc(-c3ccncc3)s2)cc1C(F)(F)F,Potency,[1],inactive
O=[S+]([O-])(Nc1nccs1)c1ccc(NCc2cc(Cl)cc(Br)c2O)cc1,Potency,[1],inactive
O=C(c1ccc(-c2cc(O)c3ncccc3c2)cc1)N1CCNCC1,Potency,[1],inactive
CCOc1ccc(CCNC(C)=O)cc1OCC,Potency,[1],inactive
CN(CC(=O)Nc1ccc(N2CCOCC2)cc1)Cc1c(O)ccc2ccccc12,Potency,[1],inactive
Cc1ccc(OCCn2c(CCNC(=O)c3ccsc3)nc3ccccc32)cc1,Potency,[1],inactive
CNCC[C@@H](Oc1ccc(C(F)(F)F)cc1)c1ccccc1,outcome,[2],inactive
same,Potency,[4],inactive
same,outcome,[14],inactive
same,Potency,[5],inactive
same,outcome,[9],inactive
same,activation,[10],18.7%
same,outcome,[11],inactive
same,outcome,[12],inactive
O=C(NC(c1ccco1)c1cc(Cl)c2cccnc2c1O)c1cccs1 (configuration not stated),Potency,[1],inactive
CC1(C)N=C(Nc2nc3ccccc3o2)NC2=C1C(=O)CCC2,Potency,[1],inactive
O=C(NCCCN1CCNCC1)c1cccc(-c2cc(O)c3ncccc3c2)c1,Potency,[1],inactive
Cc1cnc(-c2ccccc2C(C)C)nc1NCc1ccc(-c2ccc(F)nc2)cc1,Potency,[1],112 µM (active)
C[C@]12C=CC(=O)C=C1CCC1C2=CC[C@]2(C)[C@@H](C(=O)CN3CCN(c4cc(N5CCCC5)nc(N5CCCC5)n4)CC3)CC[C@@H]12 (some centres not stated),outcome,[2],inactive
same,Potency,[3],inactive
same,Potency,[5],inactive
same,Potency,[6],13.1 µM (active)
same,Potency,[7],13.1 µM (active)
same,outcome,[9],inactive
same,activation,[10],1.5%
same,outcome,[11],inactive
same,outcome,[12],inactive
same,Potency,[13],inactive
Cc1ccsc1C1N=C(Nc2nc3ccccc3o2)NC2=C1C(=O)CCC2 (configuration not stated),Potency,[1],inactive
CSc1cc2c(s1)c1cnn(Cc3cccc(N)c3)c(=O)c1n2C,Potency,[1],39.8 µM (active)
COc1ccccc1Nc1cc2ccccc2c(=O)[nH]1,Potency,[1],39.8 µM (active)
NC(=O)c1cccc(-c2cnc3c(O)ccc(C(=O)O)c3c2)c1,Potency,[1],inactive
COc1ccc2c(=O)n3nc(Nc4cccc(N5CCN(C)CC5)c4)sc3nc2c1,Potency,[1],inactive
NC(=O)C1CCN(c2nc(-c3ccccc3N)cs2)CC1,Potency,[1],inactive
O=C(Cc1ccccc1)NC(c1ccco1)c1cc(Cl)c2cccnc2c1O (configuration not stated),Potency,[1],inactive
C=CCNc1oc(-c2ccc(Cl)cc2)nc1C#N,Potency,[1],44.7 µM (active)
NC(=O)c1ccc(O)c2ncccc12,Potency,[1],inactive
O=C1CCCC2=C1C(c1ccncc1)N=C(Nc1nc3ccccc3o1)N2 (configuration not stated),Potency,[1],inactive
O=C1CCCC2=C1C(c1ccn[nH]1)N=C(Nc1nc3ccccc3o1)N2 (configuration not stated),Potency,[1],inactive
CC1CCC2(C1)N=C(Nc1nc3ccccc3o1)NC1=C2C(=O)CCC1 (configuration not stated),Potency,[1],inactive
CC(O)c1ccc(-c2ccc3ncnc(N4CCOCC4)c3c2)o1 (configuration not stated),Potency,[1],inactive
CCCC(=O)NCCc1c2n(c3ccc(OC)cc13)Cc1ccccc1-2,outcome,[2],inactive
same,Potency,[4],inactive
same,outcome,[14],inactive
same,Potency,[15],inactive
same,Potency,[5],inactive
same,outcome,[16],inactive
same,Potency,[6],inactive
same,outcome,[8],inactive
same,outcome,[9],inactive
same,activation,[10],-7.06%
same,outcome,[11],inactive
same,outcome,[12],inactive
same,Potency,[13],inactive
CC(C)c1nc(Nc2nc3ccccc3o2)nc2c1CCCC2,Potency,[1],inactive
O=C(O)c1ccc(O)c2ncc(N3CCC(N4CCOCC4)C3)cc12 (configuration not stated),Potency,[1],inactive
O=C1CCCC2=C1C1(CCCOC1)N=C(Nc1nc3ccccc3o1)N2 (configuration not stated),Potency,[1],inactive
CN1CCN(c2ccc(-c3cc(O)c4ncccc4c3)cc2)CC1,Potency,[1],inactive
O=C(Cc1ccc(Cl)c(Cl)c1)Nc1ccc([S+](=O)([O-])Nc2nnc(-c3ccccn3)s2)cc1,Potency,[1],35.5 µM (active)
Cc1cc(NS(=O)(=O)c2ccc(NC(=O)Cc3ccc(F)c(Cl)c3)cc2)no1,Potency,[1],inactive
CC(=O)NC(c1cccs1)c1cc(Br)c2cccnc2c1O (configuration not stated),Potency,[1],inactive
CS(=O)(=O)c1ccc(C(=O)OCC(=O)N2CCC(Cc3ccccc3)CC2)cc1[N+](=O)[O-],Potency,[1],inactive
Cc1ccc2nc3sc(C(=O)NCc4ccco4)cc3cc2c1,Potency,[1],inactive
O=S(=O)(Nc1nccs1)c1ccc(Nc2nc(-c3ccccc3)cs2)cc1,Potency,[1],50.1 µM (active)
CC1(C)OB(c2ccc(O)c3ncc(N4CCNCC4)cc23)OC1(C)C,Potency,[1],31.6 µM (active)
c1ccc(-n2ccc(-c3nnc4n3CCCCC4)c2)cc1,Potency,[1],50.1 µM (active)
C/C(=C\c1ccc2c(c1)OCO2)C1Nc2cccc3cccc(c23)N1,Potency,[1],inactive
Oc1cccc2cc(N3CCCC3)cnc12,Potency,[1],inactive
